Laboratory results: the supplement of paper PMC6555819

Columns and labels:
Assay in all cases: PBM binding z-score (relative to random genomic background probes); higher = stronger binding; sequences stand for … in GC…GCGATTGACAGCGTAGAATGAAGG
[1] = system: LXRa:RXRa (NR concentration 270 nM, RXRa partner concentration 90 nM)
Summary of the method: (§1)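 Custom Agilent 4×180K protein-binding microarrays carried double-stranded probes. Their 34-nt variable regions held direct-repeat seeds, single-nucleotide variants, half-site ablations and random human genomic background sequences. Arrays were incubated 1 h with ligand-free nuclear receptor dimers in PBS pH 7.4, 2% milk, 0.02% Triton X-100, 1 mM DTT, 0.2 mg/mL BSA and 0.4 mg/ml salmon testes DNA. Antibodies against each partner (one per run) detected binding, and scanned fluorescence was regression-normalized. Binding z-scores use random background probes as reference.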

[2] = system: LXRa homodimer (NR concentration 270 nM)
Summary of the method: as §1

[3] = system: LXRb homodimer (NR concentration 270 nM)
Summary of the method: as §1

[4] = system: PPARa:RXRa (NR concentration 270 nM, RXRa partner concentration 90 nM)
Summary of the method: as §1

[5] = system: PPARg:RXRa (NR concentration 180 nM, RXRa partner concentration 90 nM)
Summary of the method: as §1

[6] = system: PPARg:RXRa 270nM:90nM, anti-RXR (NR concentration 270 nM, RXRa partner concentration 90 nM)
Summary of the method: as §1

[7] = system: PPARg:RXRa 30nM:10nM, anti-RXR (NR concentration 30 nM, RXRa partner concentration 10 nM)
Summary of the method: as §1

[8] = system: PPARg:RXRa 90nM:30nM, anti-RXR (NR concentration 90 nM, RXRa partner concentration 30 nM)
Summary of the method: as §1

[9] = system: PPARg:RXRa DBDmut IVT, anti-RXR (DBD mutation: RXRa K156A/R161A, NR concentration 270 nM, RXRa partner concentration 90 nM)
Summary of the method: as §1

Row | Sequence | PBM binding z-score [1] | PBM binding z-score [2] | PBM binding z-score [3] | PBM binding z-score [4] | PBM binding z-score [5] | PBM binding z-score [6] | PBM binding z-score [7] | PBM binding z-score [8] | PBM binding z-score [9]
1 | CGTCCAAGGTCAAGGTCAATGAAAGAGACTCGAA | 6 | 1.82 | 1.11 | 6 | 7.25 | 6.84 | 3.28 | 5.67 | 3.68
2 | TTACCAAGGTGAAAGGTCGTTGCTGCACGCCTTG | 3.07 | 0.401 | -0.185 | 5.33 | 8.98 | 7.85 | 8.63 | 8.9 | 2.97
3 | TATAAAGGGTCAAAGGCCAGAGTACGAATGTCGA | 6.68 | 2.98 | 3.14 | 6.43 | 8.34 | 7.5 | 6.09 | 7.52 | 2.57
4 | TGAATGAGGTTAAATATCAGGGAACGTGGCGTCG | 2.5 | -0.0698 | 0.686 | 3.72 | 2.51 | 3.17 | 1.45 | 2.46 | 2.43
5 | GATACAGGGTCAGCTACAGGCCAGAGTATGGAAA | 2.54 | -0.531 | -0.596 | 4.88 | 4.13 | 3.43 | 0.683 | 2.17 | 1.22
6 | CGTCCAAGGTCATAGGGGGTCAGTGAAGACAGAT | 7.05 | 4.02 | 8.62 | 6.34 | 7.32 | 7.58 | 4.55 | 6.71 | 3.59
7 | CGTCAAAGATCAAGGTAACGTAACAGAAAGCAGC | -0.053 | -0.313 | -0.677 | 0.962 | 0.887 | 1.09 | 0.0515 | 0.332 | 0.519
8 | CGTCCAAGGTCACGGTCAGTGAAAGAGACTCGAA | 6.12 | 0.892 | 0.155 | 6.27 | 7.75 | 7.26 | 4.16 | 6.37 | 4.83
9 | ACTCGGTGGACAAAGGTCAGAGCTACGCCAGTGA | 3.52 | 0.715 | -0.512 | 4.25 | 6.18 | 6.42 | 5.2 | 6.63 | 0.195
10 | CGAACGAGGTCATCCAGGACAGTGAATACATTGA | 6.03 | 1.53 | 1.78 | 6.37 | 7.79 | 7.07 | 3.9 | 6.1 | 5.37
11 | TCTCGGAGGACACTAAAGGTCAGAGCTCGACATC | 5.15 | 5.33 | 0.134 | 3.42 | 1.47 | 2.94 | 2.78 | 2.97 | 1.65
12 | AATACAGGGTCATCGTACGCCAGAGTACGCACAG | 6.21 | 2.87 | 1.54 | 5.99 | 7.02 | 6.25 | 2.92 | 5.21 | 2.92
13 | GCTGCTAGGTCAACTGATGGTCACCTAAAGCTCG | 3.3 | 0.787 | 0.117 | 3.99 | 3.2 | 3.59 | 0.832 | 2.56 | 5.16
14 | CGAACGAGGTCATTGACAGGACAGTGAATAGTAA | 6.11 | 1.41 | 1.44 | 6.13 | 6.82 | 6.46 | 3.58 | 6.21 | 5.35
15 | CGAACTAGGTCTAAGGACAGTGAAAGGCGACGTA | -0.762 | -0.416 | -1.3 | 0.792 | 2.4 | 3.45 | 1.89 | 3.31 | 2.2
16 | CCTAGTGGGCCAAGGTCATTGATCAGTCAAAGCA | 2.91 | 0.693 | -0.381 | 3.87 | 4.1 | 4.29 | 1.64 | 3.71 | 3.98
17 | TCTCGGAGGACACCAAAGGTCAGAGCTCGACATC | 4.25 | 3.82 | -0.0325 | 3.65 | 2.04 | 3.71 | 2.56 | 3.22 | 1.47
18 | GCTAGTTGGTCAGTAAAATGTCACACACCGGTCG | 0.173 | -0.0317 | -0.257 | -0.0403 | 0.556 | -0.103 | -0.158 | 0.223 | 0.762
19 | ACGCGGAGGACAAAGGTCAGAGCTACGCCAGTGA | 4.13 | 1.02 | 0.25 | 4.75 | 7.04 | 6.29 | 4.31 | 6.15 | 0.442
20 | GATACAGGGTCGGCTAGAGGCCAGAGTATGGAAA | 0.191 | -0.632 | -1.28 | 1.36 | 0.561 | 0.616 | -0.167 | 0.215 | -0.804
21 | CCTACTGGGCCAAAAAGTTCATTGATGCCGATAA | 1.47 | 2.92 | -0.369 | 1.72 | 1.09 | 1.53 | 0.0164 | 1.05 | 3.74
22 | CGTCCAAGGACAATGCTAGGTCAGTGAAAGCATT | 0.187 | 0.593 | -0.885 | 0.16 |  | -0.429 | -0.602 | -0.31 | 0.442
23 | CCAGACAGGTGAGAAGGTAACTCAGCCTCGATTA | 0.435 | 0.0228 | -0.0173 | 0.833 | 0.522 | 0.838 | 0.0404 | 0.628 | 1
24 | ATTTGTAGGTTACATCCGGGTCATTCAGGCTATG | 5.11 | 2.84 | 1.83 | 4.12 | 4.22 | 4.28 | 2.12 | 3.26 | 6.92
25 | CCTACTCGGCCAAAAAGGTCATTGATGCCGATAA | 4.55 | 4.59 | 0.927 | 4.87 | 1.91 | 3.11 | 0.833 | 2.27 | 1.1
26 | CGAACTAGGTCAAGGACAGTAAATCTCCGCACGC | 2.4 | 0.115 | -0.249 | 4.71 | 7.56 | 6.25 | 3.88 | 6.02 | 7.9

Row | Sequence | PBM binding z-score [1] | PBM binding z-score [2] | PBM binding z-score [3] | PBM binding z-score [4] | PBM binding z-score [5] | PBM binding z-score [6] | PBM binding z-score [7] | PBM binding z-score [8] | PBM binding z-score [9]
27 | ATCGAAAGGTCCACGAGGTGAGTATACACCGTTT | 0.186 | -0.0739 | -0.26 | 0.734 | 0.818 | 0.448 | 0.0544 | 0.533 | 0.0323
28 | CAGCATAGGTCAGGGCCAGTATAGGAGGAACGTT | 2.57 | -0.16 | -0.316 | 3.86 | 2.08 | 1.98 | 0.464 | 0.958 | 0.577
29 | TTACCAAGGTGAACGGTCGTTGATGCACGCCTTG | 0.744 | -0.159 | -0.974 | 2.04 | 1.77 | 2.8 | 1.17 | 2.35 | 2.31
30 | CGTCAAAGTCCAAGGTAACGTAACAGAAAGCAGC | -0.0963 | 0.0661 | -0.271 | 0.351 | 0.688 | 0.296 | 0.129 | 0.303 | 0.295
31 | CGTCCAAGGTCATAGAGGTCAGTGAATGCCGAGT | 6.21 | 5.25 | 1.36 | 5.85 | 5.9 | 6.21 | 2.57 | 4.71 | 4.3
32 | CCTACTGGGCCTAAGGTCATTGATTCCAATGCTC | 2.93 | 2.32 | 0.209 | 4.53 | 7.98 | 8.17 | 7.15 | 8.08 | 1.25
33 | AGAACGAGGTCACGCTGAGTTGATAGCAGAGTAG | 6.2 | 0.912 | 0.705 | 6.34 | 9.52 | 8.1 | 6.32 | 7.52 | 6.78
34 | AGTCAAAGTTTATCTAGGTAACGTAAGATATGCT | 0.263 | 0.141 | -0.331 |  | 2.44 | 2.51 | 0.904 | 1.95 | 2.68
35 | CCAACTGGGCCAAAAAGGTCATTGATGCCGATAA | 4.4 | 3.17 | 0.337 | 4.57 | 3.08 | 4.09 | 1.65 | 3.3 | 4.24
36 | ATATGTAGGTTAGCTGGGGTCATTCACACTAGGC | 5.86 | 3.53 | 1.66 | 5.22 | 5.47 | 5.14 | 2.95 | 4.69 | 6.87
37 | CGAACTAGGTCAAGGGACAGTGAAAGGCGACGTA | 2.17 | -0.308 | -0.604 | 4.78 | 8.6 | 7.25 | 5.85 | 7.35 | 7.79
38 | CGTCCGAGGTCATAGGAGGTCAGTGAAGACAGAT | 7.86 | 5.54 | 1.19 | 6.37 | 6.96 | 6.5 | 2.81 | 5.53 | 3.62
39 | GCTGCTAGGTCAACTGATGGTCAACTAAAGCTCG | 3.47 | 0.653 | 0.415 |  | 3.01 | 3.06 | 0.746 | 2.31 | 4.87
40 | ATCGAAAGGTCGAAGGTGCGTATACCCACCCGAA | 3.22 | 0.0571 | 0.0928 |  | 3.21 | 3.25 | 1.01 | 2.44 | -0.0152
41 | CGAACAAGGTCACCAGGACAGTGAAGAGGTTGGA | 5.26 | 0.443 | 0.736 |  | 7.8 | 7.38 | 3.87 | 6.13 | 5.38
42 | TGTCAAAGTTCAAAGGTGACGTAAGTATCCACAC | 6.41 | 4.7 | 1.8 |  | 9.47 | 7.89 | 6.06 | 7.61 | 0.732
43 | CGAACTAGGTCAAGGCCAGTGAATCTCCGCACGC | 2.42 | 0.284 | -0.563 |  | 7.33 | 6.58 | 3.87 | 6.13 | 8.07
44 | CGAACGAGGTCATGAGTTGATAGCAAATGCCGAT | 5.51 | 0.616 | 0.023 |  | 7.55 | 6.94 | 4.16 | 5.98 | 5.48
45 | CCTTACGGGTAACGAGGTTATAGCACGACGAGCG | 0.424 | -0.553 | -0.211 |  | 1.49 | 1.14 | 0.156 | 0.641 | 1.07
46 | GCTGCGAGGTCAACTGATGGTCAGCTAAAGCTCG | 5.87 | 1.54 | 1.67 |  | 6.28 | 6.33 | 2.91 | 5.05 | 3.65
47 | CCTTAGGGGTCACTGACAGGTTATAGCATTTGGA | 6.55 | 1.33 | 0.926 |  | 9.33 | 8.43 | 5.34 | 7.46 | 4.82
48 | AGAATGGGGTTATACGTAGATCAGGGAAGAAAGT | 2.95 | 0.583 | 2.07 |  | 3.69 | 4 | 1.39 | 3.03 | 4.84
49 | TAGCCTAGGTCATACAGGGGCCAGTATAGAAAGC | 3.34 | 0.359 | 0.751 |  | 2.36 | 2.35 | 0.845 | 1.62 | 1.94
50 | TAGCCGAGGTCATTCAGGGGCCAGTATAGAAAGC | 6.28 | 2.47 | 2.89 |  | 6.14 | 5.81 | 2.43 | 4.55 | 1.75
51 | CATACAGGGTCGGCTAGGCCAGAGTAGGGACGGC | 0.0375 | -0.58 | -0.356 |  | 0.288 | -0.0886 | -0.643 | -0.513 | -0.787
52 | AGAATGAGGTCATACGTAGATCAGGGAAGAAAGT | 6 | 1.75 | 1.92 |  | 7.83 | 7.25 | 4.88 | 6.67 | 6.81
